Laboratory results taken from PubChem BioAssay AID2414 (Southern Research Specialized Biocontainment Screening …, 2010).
Entries with a potency or affinity are not part of this list. Calls of active or inactive are those of the source. How the calls were made is not given here.

Experiment: cytotoxicity of synthesized analogs in Vero 76, SAR follow-up, cytotoxicity control for West Nile virus antiviral project, Vero 76 cells (AID 2414)
Settings: Vero 76 cells viability, cytotoxicity CC50; series mostly up to 66.6 µM
For `O=C(CSc1nc2cccc(F)c2c(=O)n1-c1ccccc1)Nc1ccc2c(c1)CCC2`, the outcome was “inactive”.
With `O=C(CSc1nc2ccc(F)cc2c(=O)n1-c1ccccc1)Nc1ccc2c(c1)CCC2` the outcome was “inactive”.
In the case of `OC1c2c(F)cccc2N=C2CCCCCN21` (stereo not given), the outcome is reported as “inactive”.
For `O=C(CSc1nc2ccccc2c(=O)n1-c1ccc(F)cc1F)Nc1ccc(N2CCOCC2)cc1`, the outcome was “inactive”.
For `OC1c2c(F)cccc2N=C2CCCCN21` (stereo not given), the outcome was “inactive”.
In the case of `Cc1ccc2nc3n(c(=O)c2c1)CCC3`, the outcome is reported as “inactive”.
For `CC(=O)Nc1ccc2nc3n(c(=O)c2c1)CCC3`, the outcome was “inactive”.
In the case of `CCCN(C(=O)c1ccccc1Cl)c1nc(-c2ccc(OC)cc2)cs1`, the outcome is reported as “inactive”.
With `Cc1cccc2nc3n(c(=O)c12)CCC3` the outcome was “inactive”.
With `COc1ccccc1NC(=O)CSc1nc2ccccc2c(=O)n1-c1ccc(F)cc1` the outcome was “inactive”.
For `O=c1c2cc(Cl)cc(Cl)c2nc2n1CCC2`, the outcome was “inactive”.
In the case of `O=c1c2cc(I)ccc2nc2n1CCC2`, the outcome is reported as “inactive”.
For `COc1ccc(-c2csc(N(Cc3ccccc3)C(=O)c3ccccc3Cl)n2)cc1`, the outcome was “inactive”.
For `OC1c2c(F)cccc2N=C2CCCN21` (stereo not given), the outcome was “inactive”.
For `OC1c2cc(I)ccc2N=C2CCCN21` (stereo not given), the outcome was “inactive”.
With `COc1ccc(-c2csc(N(C)C(=O)c3ccccc3Cl)n2)cc1` the outcome was “inactive”.
For `COc1ccc(Cn2nc(C)cc2OC(=O)c2ccccc2)cc1`, the outcome was “inactive”.
For `O=C(CSc1nc2ccccc2c(=O)n1-c1ccc(F)cc1)Nc1ccc2c(c1)OCCO2`, the outcome was “inactive”.
For `CC1CC(C)CN(C(=O)CSc2nc3ccccc3c(=O)n2-c2ccc(F)cc2)C1` (stereo not given), the outcome was “inactive”.
In the case of `CC1(O)c2cc(Br)ccc2N=C2CCCN21` (stereo not given), the outcome is reported as “inactive”.
